Measured values from PubChem BioAssay (NCI).
This is part of a sample that, as a whole, favours compounds with a hit. Of some 83,000 tested, about 20% had one in any assay.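 96-well plates, one dose, 48 hours. Percent growth reported; active if below 10.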 Values without a mark were called inactive. Active and inactive are the calls of the source.

Legend:
Assay in all cases: NCI-60 one-dose screen, 48 h (100 = growth as untreated, 0 = no growth, -100 = all killed)
Settings in all cases: 10 µM
[1] = system: NCI-H23 lung
[2] = system: NCI-H226 lung
[3] = system: NCI-H322M lung
[4] = system: HOP-62 NSCLC
[5] = system: NCI-H460 lung
[6] = system: HOP-92 NSCLC
[7] = system: NCI-H522 lung
[8] = system: A549/ATCC NSCLC
[9] = system: 786-0 renal
[10] = system: COLO 205 colon

| SMILES | growth [1] | growth [2] | growth [3] | growth [4] | growth [5] | growth [6] | growth [7] | growth [8] | growth [9] | growth [10] |
| --- | --- | --- | --- | --- | --- | --- | --- | --- | --- | --- |
| C=C[C@]1(C)C=C2C(=O)[C@@]3(O)OC(=O)[C@@]4(CCCC(C)(C)[C@H]34)[C@@]2(O)CC1 | -60.6% (active) | -55.8% (active) | -27.4% (active) | -1.33% (active) | 0.905% (active) | -87.6% (active) | -71.7% (active) | -66.6% (active) | -98.5% (active) | -98.2% (active) |
| N#CC1C=Cc2c(ccc3ccccc23)N1C(=O)c1ccccc1 (stereo not given) | 29.8% | 12.9% | 22.6% | 50% | 1.38% (active) | 50.6% | 9.32% (active) | 26.9% | 34% | -39.8% (active) |
| O=S(=O)(O)C1(O)CCCCC1 | 93.3% | 95.4% | 89.5% | 81.8% | 48% | 101% | 91.7% | 98.9% | 102% | 96.1% |
| FC(F)(F)c1ccc(-c2cnc(Cl)nc2NCc2cc(C(F)(F)F)cc(C(F)(F)F)c2)cc1 | 1.54% (active) | 7.69% (active) | 37.8% | 33.4% | 3.48% (active) | -35.3% (active) | -4.24% (active) | 15.8% | 11.5% | -51.1% (active) |
| Cc1ccc(Cl)cc1Nc1nc(C(F)(F)F)ccc1C(=O)N/N=C/c1c(Cl)cccc1Cl | 6.65% (active) | -40.5% (active) | 17.8% | 7.32% (active) | -0.639% (active) | -31% (active) | -16.7% (active) | -9.23% (active) | -32.6% (active) | -51.5% (active) |
| Nc1c(C(=O)Nc2ccccc2F)sc2nc3c(cc12)C(=O)CCC3 | 42.8% | 75.1% | 68.8% | 42.7% | 11.4% | 53.6% | -15.2% (active) | 22% | 41.5% | 5.76% (active) |
| CCc1ccc(-c2nnc(COc3ccc(-c4nc5ccc(C)cc5[nH]4)cc3OC)o2)cc1 | 57.2% | 48.6% | 87.2% | 32.6% | 63.5% | 74.1% | 71.3% | 61.6% | 21% | 84.7% |
| O=C(N/N=c1/ccoc2cccnc12)N1CCN(c2ncccn2)CC1 | 26.4% | 37.6% | 39.1% | 24.5% | 15.2% | 64.2% | 9.96% (active) | 17.6% | 40.4% | 4.3% (active) |
| COc1cc(CSc2nc3ccc(Cl)cc3c(=O)n2Cc2ccccc2)cc(OC)c1OC | 25% | 47.9% | 47.5% | 37.7% | 20.5% | 71.3% | -0.0842% (active) | 42.2% | 43.4% | -37.8% (active) |
| N=C(N)c1ccc(-c2ccc(-c3ccccc3)s2)cc1F | -65.9% (active) | -62.7% (active) | -88.5% (active) | -83% (active) | -79.5% (active) | -83.7% (active) | -75.2% (active) | -74.2% (active) | -85% (active) | -78.1% (active) |
| NC1CCC(Nc2nc(NCc3ccc(-c4ccco4)nc3)c3ncn(C4CCCC4)c3n2)CC1 (stereo not given) | -18.1% (active) | -18.6% (active) | 21.4% | -17.1% (active) | 4.97% (active) | -16.3% (active) | -70.6% (active) | 3.69% (active) | 8.51% (active) | -62.7% (active) |
| O=[N+]([O-])C1CC2C=CC1C2 (stereo not given) | 100% | 94.9% | 91.1% | 93.3% | 108% | 110% | 101% | 92.3% | 90.4% | 115% |
| N#CN1CC[C@H](C(=O)Nc2ncc(-c3ccccc3)s2)C1 | -9.83% (active) | -6.52% (active) | 28.4% | -3.88% (active) | 2.02% (active) | 0.798% (active) | -35.6% (active) | -5.79% (active) | 3.56% (active) | -63.3% (active) |
| O=C(Nc1ccc(OCc2nnc(-c3ccccc3)o2)c(F)c1)Nc1ccc(Cl)c(Cl)c1 | 53% | 72.3% | 62.5% | 76.6% | 36.6% | 55.5% | 35% | 55.5% | 82.1% | 58.9% |
| CCCCNC(=O)Oc1ccc(/C(=C(\C)c2ccc(OC)cc2)c2ccc(OCCN3CCCCC3)cc2)cc1 | 68.4% | 96.5% | 87.6% | 69.1% | 34.6% | 47.2% | 74% | 47.5% | 17.1% | -7.56% (active) |
| O=[N+]([O-])c1cc2ncccc2c2ncccc12 | 81.3% | 96.3% | 80.3% | 137% | 66.9% | 109% | 15.8% | 88.4% | 110% | 95.6% |
| Cc1cc(Nc2cccc(F)c2)nc(NCc2ccccc2)n1 | -2.43% (active) | 40.4% | 63.2% | 70.5% | 6.63% (active) | -2.56% (active) | 6.89% (active) | 16.2% | 45.7% | 8.24% (active) |
| NC1CCC(Nc2nc(NCc3ccc(-c4ccccc4O)nc3)c3ncn(C4CCCC4)c3n2)CC1 (stereo not given) | -50.2% (active) | -3.35% (active) | 10.1% | -9.04% (active) | -8.3% (active) | -17.7% (active) | -55.2% (active) | -25.2% (active) | -38.3% (active) | -70.4% (active) |
| O=C1NN(c2ccccc2)C(c2cccnc2)=N/C1=C\c1cccnc1 | 89.4% | 80.8% | 84.9% | 92% | 95.2% | 99% | 105% | 112% | 98.8% | 105% |
| COc1ccc(/C(CS(=O)(=O)c2ccccc2)=N\O)cc1 | 105% | 89.1% | 108% | 109% | 109% | 109% | 97.3% | 92.1% | 104% | 114% |
| COc1ccc(-c2cc(/C=C/C(=O)c3ccc(N)cc3)[nH]n2)cc1OC | 51.6% | 82.3% | 38.3% | 55.4% | 3.19% (active) | 33.5% | 24.7% | 32% | 42.6% | 27.1% |
| CCCCCC(CCC)COC(=O)c1ccc(OC)cc1 (stereo not given) | 97.4% | 88.6% | 101% | 92.3% | 111% | 93.7% | 90.7% | 80.9% | 101% | 105% |
| COc1cc(-c2cc(-c3ccc(C)cc3)nc3nc(N)[nH]c(=O)c23)ccc1Oc1ccnc2cc(Cl)ccc12 | 107% | 73.3% | 80.6% | 98.4% | 96% | 70.4% | 92.5% | 78.7% | 98.1% | 107% |
| O=C1CC[C@@H](C(=O)N[C@H]2CSSC[C@@H](C(=O)N/C=C/c3ccc(O)cc3)NC(=O)[C@H](Cc3ccccc3)NC(=O)[C@@H]3CCCN3C(=O)[C@@H]3CCCN3C2=O)N1 | 96.5% | 93.5% | 108% | 78.2% | 102% | 99.2% | 87.4% | 85.2% | 118% | 102% |
| N#C/C(=C\N1C(=O)/C(=C/c2cccc([N+](=O)[O-])c2)SC1=S)c1nc2ccccc2s1 | 68.9% | 77.2% | 92.9% | 73.1% | 94.7% | 8.99% (active) | 57.8% | 70% | 88.3% | 101% |
| COc1ccc(CCc2nc3cc(-c4c(C)noc4C)ccc3n2CCN2CCOCC2)cc1 | 49.5% | 48.3% | 75.8% | 40.2% | 30.4% | -7.34% (active) | 12% | 26.4% | 60.8% | 5.86% (active) |
| COC(=O)c1c(C)nc(Nc2nc3ccccc3s2)nc1-c1ccc(Cl)cc1Cl | 103% | 102% | 106% | 97% | 106% | 107% | 96.1% | 107% | 104% | 110% |
| COc1cc(C2C(C#N)=C(c3c[nH]c4ccccc34)Nc3nc(N)[nH]c(=O)c32)cc(OC)c1OC (stereo not given) | 80.7% | 86.3% | 104% | 82.9% | 106% | 47.8% | -11.7% (active) | 105% | 100% | 65% |
